Test results from PubChem BioAssay (NCATS).
Results filed as inconclusive are left out. Calls of active or inactive are those of the source. Calls come from the whole dose curve; as a rule, active = well fitted curve in the direction sought with a large enough effect; inconclusive = small, poorly fitted or top-dose-only effect, or another doubt; inactive = no such curve, though single readings can be large; an effect the other way counts as inactive or inconclusive. Positions of bridges follow the written chain, without caps; N, C: chain ends. Non-standard residues stand in square brackets, D forms with d. Residues, ends and D or L forms follow the SMILES beside them. ξ: configuration not given here. *: point of attachment. Octanoyl(6-Me) = CCC(C)CCCCC(=O)*; ξThr(3R) = C[C@@H](O)C(N)C(=O)O; dDab = NCC[C@@H](N)C(=O)O; Dab = NCC[C@H](N)C(=O)O

Experiments:
CRL-7250 = normal cell line; experiment: Cytotoxic Profiling of Annotated Libraries Using Quantitative High-Throughput Screening (AID 1296008); details: Five cell lines viability, CellTiter-Glo ATP luminescence, 48-72 h; max response: stronger effect = lower value; note: nearly all actives have a fitted effect of over 60% in size; note: potency is the fitted concentration of half-maximal effect
Procedure, shortened: (§1)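 Cytotoxicity was measured as CellTiter-Glo ATP luminescence, read after 10 min at room temperature. Compound treatment of the cells lasted 48 or 72 hr at 37 degrees Celsius in a qHTS format.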

HEK293 = experiment: as above; details: Five cell lines viability, CellTiter-Glo ATP luminescence, 48-72 h; max response: stronger effect = lower value
Procedure, shortened: as §1

HaCat [1] = experiment: as above; details: Five cell lines viability, CellTiter-Glo ATP luminescence, 48-72 h; max response: stronger effect = lower value
Procedure, shortened: as §1

KB-3-1 = experiment: as above; details: Five cell lines viability, CellTiter-Glo ATP luminescence, 48-72 h; max response: stronger effect = lower value
Procedure, shortened: as §1

NIH3T3 [2] = experiment: as above; details: Five cell lines viability, CellTiter-Glo ATP luminescence, 48-72 h; max response: stronger effect = lower value
Procedure, shortened: as §1

HACAT [3] = experiment: qHTS assay to identify novel small-molecules to repurpose for Merkel cell carcinoma treatment (AID 1296009); details: MCC and control cell lines, CellTiter-Glo viability, 72 h; at 44.8 µM (top of the series) unless noted; note: nearly all actives have a fitted effect of over 60% in size; note: potency is the fitted concentration of half-maximal effect
Procedure, shortened: (§2)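 Cell viability, measured as CellTiter-Glo luminescence, was normalized between DMSO and no-cell wells. The cells had been exposed to 8- or 11-point compound dilutions for 72 hr at 37 degree celsius.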

MCC-13 = experiment: as above; details: MCC and control cell lines, CellTiter-Glo viability, 72 h; series mostly up to 46 µM
Procedure, shortened: as §2

MCC-26 = experiment: as above; details: MCC and control cell lines, CellTiter-Glo viability, 72 h; series mostly up to 46 µM
Procedure, shortened: as §2

MKL-1 = experiment: as above; details: MCC and control cell lines, CellTiter-Glo viability, 72 h; series mostly up to 46 µM
Procedure, shortened: as §2

MKL-2 = experiment: as above; details: MCC and control cell lines, CellTiter-Glo viability, 72 h; series mostly up to 46 µM
Procedure, shortened: as §2

UISO = experiment: as above; details: MCC and control cell lines, CellTiter-Glo viability, 72 h; series mostly up to 46 µM
Procedure, shortened: as §2

WaGa = experiment: as above; details: MCC and control cell lines, CellTiter-Glo viability, 72 h; series mostly up to 46 µM
Procedure, shortened: as §2

C33A = experiment: Primary qHTS to identify gynecologic anti-cancer compounds using libraries of approved drugs and bioactive compounds (AID 1345084); details: Gynecologic cancer cell panel viability, ATPlite luminescence, 48 h; series mostly up to 57.5 µM; note: nearly all actives have a fitted effect of over 55% in size
Procedure, shortened: (§3)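 Five-point cytotoxicity, 48 h drug exposure at 37 C, 5% CO2, on cells seeded 16 h beforehand. ATP content read by ATPlite luminescence.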

CASKI = experiment: as above; details: Gynecologic cancer cell panel viability, ATPlite luminescence, 48 h; series mostly up to 57.5 µM
Procedure, shortened: as §3

Es-2 = experiment: as above; details: Gynecologic cancer cell panel viability, ATPlite luminescence, 48 h; series mostly up to 57.5 µM
Procedure, shortened: as §3

HeLa = experiment: as above; details: Gynecologic cancer cell panel viability, ATPlite luminescence, 48 h; series mostly up to 57.5 µM
Procedure, shortened: as §3

Hek293T [4] = experiment: as above; details: Gynecologic cancer cell panel viability, ATPlite luminescence, 48 h, control line for the selectivity index; series mostly up to 57.5 µM
Procedure, shortened: as §3

JEG-3 = experiment: as above; details: Gynecologic cancer cell panel viability, ATPlite luminescence, 48 h; series mostly up to 57.5 µM
Procedure, shortened: as §3

NIH3T3 [5] = experiment: qHTS assay to identify novel small-molecules to repurpose for Merkel cell carcinoma treatment (AID 1296009); details: MCC and control cell lines, CellTiter-Glo viability, 72 h; at 44.8 µM (top of the series) unless noted; note: nearly all actives have a fitted effect of over 60% in size; note: potency is the fitted concentration of half-maximal effect
Procedure, shortened: as §2

HEK293T [6] = experiment: as above; details: MCC and control cell lines, CellTiter-Glo viability, 72 h; series mostly up to 44.8 µM
Procedure, shortened: as §2
% is set by controls: 0 for no effect and ±100 for the full control effect.

C[N+]1(C)[C@@H]2C[C@@H](OC(=O)C(O)(c3cccs3)c3cccs3)C[C@H]1[C@@H]1O[C@@H]12
inactive: outcome (CRL-7250) | max response (HEK293) -10% | outcome (HaCat [1]) | outcome (KB-3-1) | max response (NIH3T3 [2]) -6.05% | outcome (HACAT [3]) | Potency (MCC-13) | Potency (MCC-26) | Potency (MKL-1) | Potency (MKL-2) | Potency (UISO) | Potency (WaGa) | Potency (C33A) | Potency (CASKI) | Potency (Es-2) | Potency (HeLa) | Potency (Hek293T [4]) | Potency (JEG-3)

CCN(C(=O)c1c(O)c2c(Cl)cccc2n(C)c1=O)c1ccccc1
active: Potency (CRL-7250) 5.9 µM | Potency (HEK293) 4180 nM
inactive: outcome (HaCat [1]) | max response (KB-3-1) 3.28% | max response (NIH3T3 [2]) -5.88% | outcome (HACAT [3]) | Potency (MCC-13) | Potency (MCC-26) | Potency (MKL-1) | Potency (MKL-2) | Potency (WaGa)

CN(C)CC[C@H](c1ccc(Cl)cc1)c1ccccn1
inactive: outcome (CRL-7250) | max response (HEK293) -15.3% | max response (HaCat [1]) -31.9% | max response (KB-3-1) -7.57% | max response (NIH3T3 [2]) -0.393% | Potency (MCC-13) | Potency (MCC-26) | Potency (MKL-1) | Potency (MKL-2) | Potency (UISO) | Potency (WaGa)

COc1ccc(CCC(=O)c2c(O)cc(O[C@@H]3O[C@H](CO)[C@@H](O)[C@H](O)[C@@H]3O[C@@H]3O[C@@H](C)[C@H](O)[C@@H](O)[C@@H]3O)cc2O)cc1O
inactive: max response (CRL-7250) -4.09% | max response (HEK293) -11.6% | outcome (HaCat [1]) | max response (KB-3-1) -1.61% | outcome (NIH3T3 [2]) | outcome (HACAT [3]) | Potency (MCC-13) | Potency (MKL-1) | Potency (MKL-2) | outcome (NIH3T3 [5]) | Potency (UISO) | Potency (WaGa)

CC(=O)NC(CS)C(=O)O (centres undefined)
inactive: max response (CRL-7250) 1.57% | max response (HEK293) -9.86% | outcome (HaCat [1]) | max response (KB-3-1) -3.44% | max response (NIH3T3 [2]) -5.75% | outcome (HACAT [3]) | Potency (MCC-13) | Potency (MCC-26) | Potency (MKL-1) | Potency (MKL-2) | Potency (UISO) | Potency (WaGa)

CC(=O)N[C@@H]1[C@H](O[C@@H]2c3ccc(c(Cl)c3)Oc3cc4cc(c3O[C@H]3O[C@H](CO)[C@@H](O)[C@H](O)[C@H]3NC(=O)CCCCCCCC(C)C)Oc3ccc(cc3Cl)C[C@H]3NC(=O)[C@H](N)c5ccc(O)c(c5)Oc5cc(O)cc(c5)[C@H](NC3=O)C(=O)N[C@H]4C(=O)N[C@H]3C(=O)N[C@@H]2C(=O)N[C@@H](C(=O)O)c2cc(O)cc(O[C@H]4O[C@H](CO)[C@@H](O)[C@H](O)[C@H]4O)c2-c2cc3ccc2O)O[C@H](CO)[C@@H](O)[C@@H]1O
inactive: outcome (CRL-7250) | outcome (HEK293) | max response (HaCat [1]) 2.16% | outcome (KB-3-1) | max response (NIH3T3 [2]) 4.41% | Potency (HEK293T [6]) | Potency (MCC-13) | Potency (MCC-26) | Potency (MKL-1) | Potency (MKL-2) | Potency (UISO) | Potency (WaGa)

O=C1c2c(O)cccc2[C@@H]([C@@H]2O[C@H](CO)[C@@H](O)[C@H](O)[C@H]2O)c2cc(CO)cc(O)c21
inactive: max response (CRL-7250) -3.91% | outcome (HEK293) | max response (HaCat [1]) -8.19% | outcome (KB-3-1) | max response (NIH3T3 [2]) 4.49% | Potency (HEK293T [6]) | Potency (MCC-13) | Potency (MKL-1) | Potency (MKL-2) | Potency (UISO) | Potency (WaGa)

C[C@@H](Oc1ccc2[nH]nc(C=Cc3cnn(CCO)c3)c2c1)c1c(Cl)cncc1Cl
inactive: Potency (MKL-2)
active: Potency (CRL-7250) 11.8 µM | Potency (HEK293) 13200 nM | Potency (HaCat [1]) 3.32 µM | Potency (KB-3-1) 418 nM | Potency (NIH3T3 [2]) 3.72 µM | Potency (MCC-13) 26.4 µM | Potency (MCC-26) 16.6 µM | Potency (MKL-1) 7.43 µM | Potency (UISO) 20.9 µM

CCC(C)CCCCC(=O)N[C@@H](CCN)C(=O)NC(C(=O)N[C@H](CCN)C(=O)N[C@@H]1CCNC(=O)C([C@@H](C)O)NC(=O)[C@@H](CCN)NC(=O)[C@@H](CCN)NC(=O)[C@@H](CC(C)C)NC(=O)[C@H](Cc2ccccc2)NC(=O)[C@H](CCN)NC1=O)[C@@H](C)O (stereo partly drawn) ({Octanoyl(6-Me)}-[Dab][ξThr(3R)][dDab][dDab][Dab]F[dL][dDab][dDab][ξThr(3R)]; lactam 4-C)
inactive: outcome (CRL-7250) | outcome (HEK293) | max response (HaCat [1]) 0.455% | max response (KB-3-1) 0.786% | outcome (NIH3T3 [2]) | Potency (HEK293T [6]) | Potency (MCC-13) | Potency (MCC-26) | Potency (MKL-1) | Potency (MKL-2) | outcome (NIH3T3 [5]) | Potency (UISO) | Potency (WaGa)

COc1cc([C@@H]2c3cc4c(cc3[C@H](O)[C@H]3COC(=O)[C@@H]23)OCO4)cc(OC)c1OC
inactive: max response (HaCat [1]) 4.88%
active: Potency (CRL-7250) 0.296 µM | Potency (HEK293) 132 nM | Potency (KB-3-1) 235 nM | Potency (NIH3T3 [2]) 0.187 µM | Potency (MCC-13) 0.662 µM

Cc1cn([C@@H]2O[C@H](CO)[C@@H](O)[C@H]2F)c(=O)[nH]c1=O
inactive: max response (CRL-7250) -5.97% | max response (HEK293) -1.3% | max response (HaCat [1]) -13.3% | outcome (KB-3-1) | outcome (NIH3T3 [2]) | Potency (MCC-13) | Potency (MCC-26) | Potency (MKL-1) | Potency (MKL-2) | outcome (NIH3T3 [5]) | Potency (UISO) | Potency (WaGa) | Potency (C33A) | Potency (CASKI) | Potency (Es-2) | Potency (HeLa) | Potency (Hek293T [4]) | Potency (JEG-3)

O=C1NC(=O)[C@@H](c2cn3c4c(cccc24)CCC3)[C@H]1c1c[nH]c2ccccc12
active: Potency (CRL-7250) 13.2 µM | Potency (HEK293) 662 nM | Potency (KB-3-1) 833 nM | Potency (NIH3T3 [2]) 2.09 µM | Potency (MCC-13) 3.32 µM | Potency (MKL-2) 23.5 µM | Potency (UISO) 1.18 µM
inactive: outcome (HaCat [1]) | outcome (HACAT [3])

COc1cccc2c1C(=O)c1c(O)c3c(c(O)c1C2=O)C[C@@](O)(C(C)=O)C[C@H]3O[C@H]1C[C@H](N)[C@H](O)[C@H](C)O1
active: Potency (CRL-7250) 0.132 µM | Potency (HEK293) 66.2 nM | Potency (HaCat [1]) 0.418 µM | Potency (KB-3-1) 235 nM | Potency (NIH3T3 [2]) 0.209 µM | Potency (MCC-13) 0.59 µM | Potency (MCC-26) 0.372 µM | Potency (MKL-1) 0.0332 µM | Potency (MKL-2) 0.0235 µM | Potency (UISO) 0.0469 µM

CC(C=CC=C(C)C=CC1=C(C)CCCC1(C)C)=CC=CC=C(C)C=CC=C(C)C=CC1=C(C)CCCC1(C)C
inactive: max response (CRL-7250) -6.98% | max response (HEK293) -0.757% | outcome (HaCat [1]) | max response (KB-3-1) 8.98% | max response (NIH3T3 [2]) -4.98% | outcome (HACAT [3]) | Potency (MCC-13) | Potency (MKL-1) | Potency (UISO)

CCN1CCN(C(=O)N[C@H](C(=O)N[C@@H]2C(=O)N3C(C(=O)O)=C(CSc4nnnn4C)CS[C@@H]23)c2ccc(O)cc2)C(=O)C1=O
inactive: max response (CRL-7250) 2.05% | outcome (HEK293) | max response (HaCat [1]) 2.66% | outcome (KB-3-1) | max response (NIH3T3 [2]) 3.36% | outcome (HEK293T [6]) inactive [at 9.27 µM] | activity change, negative = cytotoxicity (MCC-13) 4.78% [at 9.22 µM] | activity change, negative = cytotoxicity (MCC-26) -6.39% [at 9.22 µM] | activity change, negative = cytotoxicity (MKL-1) 8.33% [at 9.22 µM] | activity change, negative = cytotoxicity (MKL-2) -17.3% [at 9.22 µM] | activity change, negative = cytotoxicity (UISO) -1.23% [at 9.22 µM] | activity change, negative = cytotoxicity (WaGa) -1.78% [at 9.22 µM]
